# From PubChem BioAssay AID463173 (ICCB-Longwood Screening Facility, Harvard Medical School, 2010)
# About 4,300 (8.3%) of roughly 52,000 compounds were called active. The sample holds actives, similar compounds and a random draw of the others, so the mix is not that of the screen. Values without a mark were called inactive. Cut-off read from the data, not from the text of the source: active = survival mostly below about 52% (no sharp cut-off); inactive = mostly above about 56%.
# Tested on: DeltatarO mutant
# Assay: growth inhibition of S. aureus wild type versus tarO mutant, primary screen, teichoic acid synthesis inhibitors, RN4220, OD600 (AID 463173)
# Details: OD600, 18 h, hits give low values, screened at 18.75 µg/mL (by protocol)
row,SMILES,survival
1,CCCCCOc1ccc(NC(=O)Cn2c(-c3cncs3)nc3ccccc32)cc1,86%
2,Cc1ccc(C)c(Nc2ncnc3onc(C)c23)c1,81%
3,CCn1cc2nc(SCc3ccccc3Cl)n(CCc3ccccc3)c(=O)c2n1,74%
4,Cc1ccc(CNC(=O)c2nn(-c3ccc(Cl)cc3)nc2CO)cc1,94%
5,COc1ccc(Nc2ncc3c(n2)CCN(Cc2ccccc2C)C3)c(OC)c1,91%
6,O=C(COc1cccc(Cl)c1)N1CCC(c2nc3ccccc3s2)CC1,44% (active)
7,Cc1ccc(C2c3c(-c4cc(C)ccc4O)n[nH]c3C(=O)N2Cc2ccco2)cc1 (stereo not given),1% (active)
8,Cc1ccc2nc(CSc3nnc(NC(=O)CC(C)C)s3)cc(=O)n2c1,76%
9,O=C(CSc1nc2c([nH]c3ccccc32)c(=O)n1-c1ccccc1)N1CCCCCC1,95%
10,Cc1oc(-c2ccccc2F)nc1CSc1nnc(C)n2c1cc1occc12,74%
11,COc1ccc(Cl)cc1Nc1cc(C)nc2nc(-c3ccccc3C)nn12,70%
12,COc1ccc(N2CCN(C(=O)C(C)n3c(=O)cc(C(F)(F)F)c4c(C)nn(C)c43)CC2)cc1 (stereo not given),97%
13,Cc1ccc(CNC(=O)CN(c2ccc(C(C)C)cc2)S(=O)(=O)c2c(C)n[nH]c2C)cc1,43% (active)
14,COC(=O)c1ccccc1NC(=O)c1cc2nc(-c3ccc(OC)cc3)cc(C(F)(F)F)n2n1,36% (active)
15,CCc1noc(-c2ccc(N(C)Cc3ccc(OC)cc3)c([N+](=O)[O-])c2)n1,75%
16,COc1ccc(CNC(=O)CCCN2C(=O)CCn3nc(-c4cn(C)c5ccccc45)cc32)cc1,88%
17,COc1ccc(N(C(=O)c2ccc(C(C)(C)C)cc2)S(=O)(=O)c2ccc(Cl)cc2)cc1,81%
18,O=C(COc1ccccc1F)Nc1ccc2nc(SCC(=O)N3CCOCC3)sc2c1,79%
19,COc1cccc(N2CCN(S(=O)(=O)c3ccc(-c4ccno4)cc3OC)CC2)c1,64%
20,CCOC(=O)c1ccc(N2C(=O)c3n[nH]c(C)c3C2c2ccc(C(C)C)cc2)cc1 (stereo not given),86%
21,COc1ccc(C(=O)Nc2cc(-c3nc4ccccc4s3)ccc2OC)cc1,19% (active)
22,O=C(c1ccc2c(c1)N(Cc1ccc(F)cc1)C(=O)c1ccccc1S2(=O)=O)N1CCN(Cc2ccccc2)CC1,72%
23,Cc1ccccc1NC(=O)c1ccc(N(Cc2ccccc2)S(C)(=O)=O)cc1,66%
24,O=C(NCC(c1cccnc1)N1CCc2ccccc21)c1cccc(C(F)(F)F)c1 (stereo not given),45% (active)
25,Cc1ccc(Cn2c(=O)n(CCc3ccc(Cl)cc3)c(=O)c3ccccc32)cc1,42% (active)
26,CCNc1nc(NC(C)(C)C)nc(Oc2ccc(=O)n(C)n2)n1,68%
27,CC1CC(C(F)F)n2nc(C(=O)Nc3sc4c(c3C#N)CCC(C(C)(C)C)C4)nc2N1 (stereo not given),103%
28,Cc1nn(-c2ccccc2)c(-n2cccc2)c1C(=O)NCc1ccccc1Cl,2% (active)
29,CCCCNC(=O)c1ccc2c(c1)N(CC)C(=O)c1ccccc1S2,102%
30,CCn1c(CNC(=O)C23CC4CC(CC(C4)C2)C3)nnc1SCC(=O)Nc1ccccc1,66%
